Our source for the growth values is PubChem BioAssay (NCI).

The panel holds about 83,000 compounds, 20% with a hit somewhere; the sample as a whole holds those more often.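 Activity criterion: percent growth below 10, measured after cells in 96-well plates were exposed to a single compound concentration for 48 hours.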 Unmarked numbers belong to inactive results. The source made the active and inactive calls.

Among the test systems are DU-145 prostate; K-562 leukemia; MALME-3M melanoma; MDA-MB-231 breast; RXF 393 renal; SF-268 CNS; SF-295 CNS; SF-539 CNS; UACC-257 melanoma; M14 melanoma; HCT-15 colon; HT29 colon; SNB-75 CNS; SNB-19 CNS; U251 CNS; PC-3 prostate; SK-MEL-5 melanoma; UACC-62 melanoma; LOX IMVI melanoma; SK-MEL-28 melanoma.
Common to all, as to experiment: NCI-60 one-dose screen, 48 h (100 = growth as untreated, 0 = no growth, -100 = all killed)
Holding throughout (details): 10 µM unless noted

In the case of `N#Cc1cc(-c2ccnc(Nc3ccc(N4CCN(C5COC5)CC4)cc3)n2)ccc1N1CCCC1`, the growth is 51% in the assay on DU-145 prostate; 42.5% in the assay on K-562 leukemia; 104% in the assay with MALME-3M melanoma; 65% with MDA-MB-231 breast; 9.2% (active) in the assay on RXF 393 renal; 50.2% in the assay on SF-268 CNS. Besides, the growth is 85.6% in the assay with SF-295 CNS; 46.5% with SF-539 CNS; 74.4% in the assay on UACC-257 melanoma; 71.9% with M14 melanoma; 41.9% with HCT-15 colon; 18.6% with HT29 colon. The growth is 15.7% in the assay with SNB-75 CNS; 117% in the assay on SNB-19 CNS; 75.7% in the assay with U251 CNS; 64.4% in the assay with PC-3 prostate; 62.2% in the assay with SK-MEL-5 melanoma; 87.1% in the assay with UACC-62 melanoma. Besides, the growth in the assay on LOX IMVI melanoma is 40%; in the assay with SK-MEL-28 melanoma, 77.2%.
Turning to `CC1=C(C(=O)Nc2ccccc2)C(c2ccc3ccccc3c2)n2c(nc3ccccc32)N1` (stereo not given), the growth with DU-145 prostate is 46.2%; in the assay with K-562 leukemia, 43.8%; with MALME-3M melanoma, 72.5%; in the assay with MDA-MB-231 breast, 5.61% (active); in the assay with RXF 393 renal it was 53.3%; in the assay on SF-268 CNS, 72.5%. Moreover, the growth in the assay with SF-295 CNS is 37%; in the assay on SF-539 CNS, 81.8%; with UACC-257 melanoma, 81.1%; in the assay on M14 melanoma, 66.6%; in the assay on HCT-15 colon, 40.5%; with HT29 colon it was 69%. Besides, the growth in the assay with SNB-75 CNS was -11.1% (active); in the assay on SNB-19 CNS it was 79.4%; with U251 CNS, 28.6%; with PC-3 prostate it was 21.7%; in the assay with SK-MEL-5 melanoma, 87.3%; with UACC-62 melanoma it was 75%. The growth was 9.5% (active) in the assay on LOX IMVI melanoma and 63.2% with SK-MEL-28 melanoma.
As for `COc1ccccc1NC(=O)N/N=C/c1c[nH]c2ccccc12`, the growth was 17.6% with DU-145 prostate; 15.4% in the assay with K-562 leukemia; 54.6% in the assay with MALME-3M melanoma; 52.3% in the assay on MDA-MB-231 breast; -38.7% (active) in the assay on RXF 393 renal; 30.9% in the assay with SF-268 CNS. The growth in the assay on SF-295 CNS is -14.5% (active); in the assay on SF-539 CNS, -11.4% (active); with UACC-257 melanoma, 54.6%; in the assay with M14 melanoma it was 14.8%; in the assay on HCT-15 colon, 13.8%; with HT29 colon, 4.72% (active). In addition, the growth in the assay on SNB-75 CNS was 20.8%; in the assay on SNB-19 CNS, 40.6%; with U251 CNS it was 20%; in the assay with PC-3 prostate, 35.2%; in the assay on SK-MEL-5 melanoma, 4.48% (active); in the assay on UACC-62 melanoma, 20.3%. Moreover, the growth is -51.2% (active) with LOX IMVI melanoma and 44.2% in the assay on SK-MEL-28 melanoma.
With `N#Cc1c(-c2ccc(F)cc2)nc(SCc2ccccc2)nc1N1CCNCC1`, the growth was -79.8% (active) in the assay on DU-145 prostate; -22% (active) with K-562 leukemia; -97.3% (active) in the assay on MALME-3M melanoma; -98.5% (active) in the assay with MDA-MB-231 breast; -94.8% (active) in the assay with RXF 393 renal; -31.2% (active) in the assay on SF-268 CNS. In addition, the growth is -83% (active) with SF-295 CNS; -99.4% (active) in the assay on SF-539 CNS; -93.2% (active) in the assay with UACC-257 melanoma; -90.2% (active) with M14 melanoma; -87.9% (active) in the assay on HCT-15 colon; -70.7% (active) in the assay on HT29 colon. Besides, the growth is -93% (active) in the assay with SNB-75 CNS; -81.4% (active) with SNB-19 CNS; -95.8% (active) in the assay with U251 CNS; -51.6% (active) in the assay on PC-3 prostate; -100% (active) with SK-MEL-5 melanoma; -97.3% (active) with UACC-62 melanoma. Further, the growth in the assay on LOX IMVI melanoma is -93.6% (active); with SK-MEL-28 melanoma, -96.3% (active).
In the case of `COc1cc(/C=C/C(=O)c2cnn(-c3cc(=O)[nH]c4ccccc34)c2C)cc(OC)c1OC`, the growth in the assay on DU-145 prostate is 24.9%; in the assay with K-562 leukemia, 3.19% (active); with MALME-3M melanoma it was 38.2%; in the assay with MDA-MB-231 breast it was 5.84% (active); in the assay on RXF 393 renal it was -6.88% (active); in the assay with SF-268 CNS it was 32.2%. The growth in the assay with SF-295 CNS is 14.5%; with SF-539 CNS, -48% (active); with UACC-257 melanoma, 43.3%; with M14 melanoma, 19.5%; in the assay with HCT-15 colon, 12.2%; in the assay on HT29 colon it was 9.84% (active). Moreover, the growth in the assay with SNB-75 CNS is 71.9%; with SNB-19 CNS it was 26.6%; in the assay with U251 CNS, 9.13% (active); in the assay on PC-3 prostate, 43.3%; in the assay with SK-MEL-5 melanoma, -24.9% (active); in the assay with UACC-62 melanoma it was 29.9%. The growth in the assay on LOX IMVI melanoma was 13.5%; in the assay on SK-MEL-28 melanoma, 36.5%.
Take `O=C1Nc2cc(-c3ccc(NS(=O)(=O)c4ccc(F)c(Cl)c4)cc3)ccc2/C1=C/c1ccc[nH]1`: the growth is 20% in the assay with DU-145 prostate; 17.3% with K-562 leukemia; 50.3% in the assay on MALME-3M melanoma; -6.71% (active) in the assay on MDA-MB-231 breast; 29.5% in the assay with RXF 393 renal; 60.1% with SF-268 CNS. The growth in the assay with SF-295 CNS was 53.6%; in the assay on SF-539 CNS, -34.8% (active); in the assay with UACC-257 melanoma it was 29.7%; in the assay on M14 melanoma it was 48.4%; in the assay on HCT-15 colon it was 14%; in the assay with HT29 colon it was -18.4% (active). Besides, the growth was 62.7% with SNB-75 CNS; 46.6% in the assay on SNB-19 CNS; 2.34% (active) in the assay with U251 CNS; 30.2% in the assay with PC-3 prostate; 58.8% in the assay with SK-MEL-5 melanoma; 32.9% in the assay with UACC-62 melanoma. Besides, the growth in the assay on LOX IMVI melanoma is 0.97% (active); in the assay on SK-MEL-28 melanoma it was 41.4%.
Take `CCOc1ccccc1[C@H]1C(C(=O)c2ccc(Cl)cc2)C2(N[C@@H]1c1ccccc1)C(=O)Nc1ccc(Br)cc12` (stereo not given in full): the growth in the assay with DU-145 prostate is 23%; in the assay on K-562 leukemia, -13% (active); in the assay on MALME-3M melanoma, -15% (active); in the assay with MDA-MB-231 breast, -68.7% (active); in the assay with RXF 393 renal, -88.4% (active); with SF-268 CNS, 14.2%. In addition, the growth in the assay with SF-295 CNS was -42.6% (active); with SF-539 CNS it was -70.2% (active); in the assay with UACC-257 melanoma, 44%; in the assay with M14 melanoma, -38% (active); in the assay on HCT-15 colon it was -5.64% (active); in the assay on HT29 colon it was -62.1% (active). Also, the growth was 44.4% in the assay on SNB-75 CNS; 17.1% with SNB-19 CNS; 0.419% (active) in the assay on U251 CNS; 5.34% (active) in the assay on PC-3 prostate; -89.3% (active) with SK-MEL-5 melanoma; -46.8% (active) in the assay on UACC-62 melanoma. Further, the growth was -100% (active) in the assay with LOX IMVI melanoma and -23.4% (active) in the assay with SK-MEL-28 melanoma.
